Only some compounds are listed: those with a hit (about 3.2% of all), similar ones and a draw of the others.
CendR NRP1 mod – modulators of CendR peptide binding to human neuropilin-1. O14786. FAM-RPARPAR peptide binding to NRP-1, fluorescence polarization. inhibition, % at 25 µM. actives 0.85% (n = 360,000);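 active means inhibition or corrected inhibition above about 18%, plus a signal ratio from 0.5 to 1.5, limit read from the data, passing the limit was not always enough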
MEKK3 PB1 HTS – MEKK3-MEK5 PB1 interaction, increase or decrease; bead-based flow cytometry, Alexa488-MEK5 binding to MEKK3; actives lie on both sides; 0 = blocked by unlabeled MEK5, 100 = vehicle; binding response (% of control), % at 10 µM; actives 1.4% (n = 290,000);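 active means binding response more than 3 SD above or below the average of its plate-row segment, actives on both sides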;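 further: Alexa488 bead fluorescence after subtracting the streptavidin-only scavenger bead signal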
SKN-1 inh – blocks SKN-1 activity in C. elegans; inhibition, % at 21.8 µM; actives 0.49% (n = 360,000); C. elegans VP596 Pgst-4::GFP/RFP ratio, acrylamide-induced, 24 h; AID 624304;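 active means interference check ratio from 0.5 to 1.5 plus GFP to RFP signal ratio inhibition reaching or exceeding a fixed threshold, cut at about 30% in these data, passing the limit was not always enough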
MEKK2 mut-MEK5 – signal of MEK5 binding to mutant human MEKK2 PB1 domain. bead flow cytometry, Alexa488-MEK5 binding to MEKK2 mutant. percent response, % at 10 µM. actives 0.35% (n = 290,000). AID 1530; in the data active means percent response above about 24%, passing the limit was not always enough
MEKK2 WT-MEK5 – raises or lowers MEK5 binding to wildtype human MEKK2 PB1 domain; bead flow cytometry, Alexa488-MEK5 binding to MEKK2 WT; actives lie on both sides; actives 1.1% (n = 290,000); binding response (% of control), % at 10 µM; AID 1531; Q9Y2U5; in the data active means binding response below about 67% or above about 130%
MEKK2wt confirm – raises or lowers MEK5 binding to wildtype human MEKK2, retest. bead flow cytometry, Alexa488-MEK5 binding to MEKK2 WT; actives lie on both sides. binding response (% of control), % at 10 µM. actives 2.4% (n = 5,900). shares compounds with MEKK3 PB1 HTS. AID 1892; in the data active means binding response below about 16% or above about 210%; inactive means in between
MEKK2mut-MEK5 – signal of MEK5 binding to mutant human MEKK2, retest. percent response, % at 10 µM. bead flow cytometry, Alexa488-MEK5 binding to MEKK2 mutant. actives 2% (n = 5,900). AID 1893. shares compounds with MEKK3 PB1 HTS; in the data active means percent response mostly above about 71%, no sharp cut-off; inactive means mostly below about 38%;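 further: higher means compound restores mutant binding toward wildtype level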
MEKK3 confirm – MEKK3-MEK5 PB1 inhibition, single concentration confirmation. shares compounds with MEKK3 PB1 HTS. bead flow cytometry, Alexa488-MEK5 binding to MEKK3; hits give low values. binding response (% of control), % at 10 µM. actives 1.8% (n = 5,900). AID 1894;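 active means binding response below 72% of control, or above a set upper limit, though filed actives all read lower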;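 further: 100% = DMSO only wells and 0% = binding blocked by excess unlabeled MEK5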
* marks the source's active call; other numbers are inactive results; [ ] = dose if it differs, or a comment.

Cc1cccc(C)c1NC(=O)Nc1nnc([C@@H]2C[C@H](O)[C@@H](CO)O2)s1 was read as CendR NRP1 mod 2.4 and SKN-1 inh 9.5.
`O=C(N/N=C/c1ccc(F)cc1)c1ccc(Br)cc1` gave CendR NRP1 mod -11.4, MEKK3 PB1 HTS 103.0, SKN-1 inh 15.5, MEKK2 mut-MEK5 6.0 and MEKK2 WT-MEK5 107.0.
`Cc1ccc2[nH]c(=O)c(CN(Cc3cccs3)C(=S)NCC3CCCO3)cc2c1` (stereo not drawn) gave CendR NRP1 mod -4.9, MEKK3 PB1 HTS 138.0*, SKN-1 inh 8.4, MEKK2 mut-MEK5 0.0, MEKK2 WT-MEK5 99.0, MEKK2wt confirm 104.0, MEKK2mut-MEK5 4.0 and MEKK3 confirm 107.0.
`CC(=O)NC1=NN(C(C)=O)C2(CCCC2)S1` gave CendR NRP1 mod -1.6, MEKK3 PB1 HTS 132.0*, SKN-1 inh 10.2, MEKK2 mut-MEK5 0.0, MEKK2 WT-MEK5 119.0, MEKK2wt confirm 107.0, MEKK2mut-MEK5 6.0 and MEKK3 confirm 105.0.
For COC(=O)C[C@@H]1OC[C@H](CO)N1S(=O)(=O)c1ccc(C)cc1 the results were CendR NRP1 mod 8.0 and SKN-1 inh 5.5.
Cc1ccc(NC2=C/C(=N/S(=O)(=O)c3cccs3)c3ccccc3C2=O)cc1C was read as CendR NRP1 mod 7.0, MEKK3 PB1 HTS 102.0, SKN-1 inh -13.5, MEKK2 mut-MEK5 2.0 and MEKK2 WT-MEK5 96.0.
`COc1ccc(NC(=O)CN(C)C(=O)C(C)N2C(=O)c3ccccc3C2=O)cc1` (stereo not drawn) gave CendR NRP1 mod 2.6 and SKN-1 inh -6.1.
For c1ccc(Nc2nc(-c3cccnc3)cs2)nc1 the results were CendR NRP1 mod 6.8, MEKK3 PB1 HTS 96.0, SKN-1 inh 15.3, MEKK2 mut-MEK5 1.0 and MEKK2 WT-MEK5 99.0.
Screening CCCNC(=O)C1(C)CCN(C(=O)COc2ccc(C(C)(C)C)cc2)C1 (stereo not drawn) returned CendR NRP1 mod -9.3 and SKN-1 inh -16.6.
Screening CC(C)(C)C1CCN2CCC[C@](c3ccccc3)(C1)C2OCCCO (stereo partly drawn) returned CendR NRP1 mod -8.1 and SKN-1 inh 10.5.
CN(C)CC#Cc1cccc(-c2nc(C(=O)O)cc3c2[C@@H](CCO)N(S(=O)C(C)(C)C)C3)c1 (stereo partly drawn) was read as CendR NRP1 mod -15.4 and SKN-1 inh 14.0.
Screening C[C@H](CO)N1C[C@H](C)[C@@H](CN(C)C(=O)Nc2ccc(C(F)(F)F)cc2)Oc2c(NS(=O)(=O)c3ccc(F)cc3)cccc2C1=O returned CendR NRP1 mod -9.4 and SKN-1 inh 13.8.
`O=C(O)c1cc(-c2cccc3ccccc23)nc2ccccc12` gave CendR NRP1 mod 1.8, MEKK3 PB1 HTS 99.0, SKN-1 inh 37.2*, MEKK2 mut-MEK5 4.0 and MEKK2 WT-MEK5 103.0.
`Clc1ccc(OCCSc2ncccn2)cc1` gave CendR NRP1 mod -6.8, MEKK3 PB1 HTS 106.0, SKN-1 inh 38.5*, MEKK2 mut-MEK5 3.0 and MEKK2 WT-MEK5 108.0.
`CC(C)CCN1CCNC(=O)C1CC(=O)N(C)CCCN1CCOCC1` (stereo not drawn) gave CendR NRP1 mod -1.4, MEKK3 PB1 HTS 103.0, SKN-1 inh 14.8, MEKK2 mut-MEK5 3.0 and MEKK2 WT-MEK5 106.0.
Cc1ccc(/C=N/NC(=O)c2cccc([N+](=O)[O-])c2)o1 was read as CendR NRP1 mod -1.3, MEKK3 PB1 HTS 133.0*, SKN-1 inh 5.8, MEKK2 mut-MEK5 4.0, MEKK2 WT-MEK5 105.0, MEKK2wt confirm 115.0, MEKK2mut-MEK5 10.0 and MEKK3 confirm 104.0.
COc1cc2c(cc1NC(=O)Nc1ccc(C)cc1)oc1ccccc12 was read as CendR NRP1 mod 3.5, MEKK3 PB1 HTS 113.0, SKN-1 inh 8.0, MEKK2 mut-MEK5 24.0*, MEKK2 WT-MEK5 141.0*, MEKK2wt confirm 132.0, MEKK2mut-MEK5 -1.0 and MEKK3 confirm 95.0.
`CCCCN1C[C@H](c2ccccc2)[C@@H](CC(=O)NC)C1=O` gave CendR NRP1 mod -1.5 and SKN-1 inh 4.9.
Screening O=C(c1[nH]c(C(F)(F)F)nc1-c1ccccc1)N1CCOCC1 returned CendR NRP1 mod 3.5 and SKN-1 inh 12.4.
`COc1ccc(/C=N/S(=O)(=O)CCc2ccccc2)c(OC)c1` gave CendR NRP1 mod 0.0, MEKK3 PB1 HTS 69.0*[inhibitor], SKN-1 inh -1.4, MEKK2 mut-MEK5 -1.0, MEKK2 WT-MEK5 96.0, MEKK2wt confirm 104.0, MEKK2mut-MEK5 4.0 and MEKK3 confirm 106.0.
CCOC(=O)c1ccc(NC(=O)c2nn(CC)cc2Br)cc1 was read as CendR NRP1 mod -10.2, MEKK3 PB1 HTS 0.0*[inhibitor], SKN-1 inh 7.0, MEKK2 mut-MEK5 -39.0, MEKK2 WT-MEK5 -4.0*[inhibitor], MEKK2wt confirm 101.0, MEKK2mut-MEK5 -2.0 and MEKK3 confirm 101.0.
Screening COc1ccc(N2C(=O)/C(=C/N(C)C)NC2=S)cc1 returned CendR NRP1 mod 7.2, MEKK3 PB1 HTS 102.0, SKN-1 inh -4.5, MEKK2 mut-MEK5 7.0 and MEKK2 WT-MEK5 102.0.
Screening CN1CCC(N(C)C(=O)/C(C#N)=C/c2ccc(OC(F)F)cc2)CC1 returned CendR NRP1 mod 4.8, MEKK3 PB1 HTS 106.0, SKN-1 inh -3.0, MEKK2 mut-MEK5 11.0 and MEKK2 WT-MEK5 114.0.
O=C(CCOc1ccccc1)Nc1ccnn1C1CCN(Cc2ccc(O)cc2)CC1 was read as CendR NRP1 mod -7.4, MEKK3 PB1 HTS 109.0, SKN-1 inh 0.5, MEKK2 mut-MEK5 22.0, MEKK2 WT-MEK5 148.0*, MEKK2wt confirm 135.0, MEKK2mut-MEK5 17.0 and MEKK3 confirm 105.0.
For C=CCNC(=S)N/N=C(\C)c1cc(OC)c(OC)c(OC)c1 the results were CendR NRP1 mod 0.7, MEKK3 PB1 HTS 137.0*, SKN-1 inh 7.2, MEKK2 mut-MEK5 0.0, MEKK2 WT-MEK5 106.0, MEKK2wt confirm 105.0, MEKK2mut-MEK5 1.0 and MEKK3 confirm 105.0.
`CCn1cc(C(=O)N2CCN(Cc3ccc4c(c3)OCO4)CC2)c(=O)c2ccc(C)nc21` gave CendR NRP1 mod -1.9, MEKK3 PB1 HTS 98.0, SKN-1 inh -6.4, MEKK2 mut-MEK5 -1.0 and MEKK2 WT-MEK5 99.0.
Screening S=C(Nc1ccccc1)Nc1ccc(OCc2ccc(Cl)cc2Cl)cc1 returned CendR NRP1 mod 7.2, MEKK3 PB1 HTS 98.0, SKN-1 inh -2.5, MEKK2 mut-MEK5 -8.0 and MEKK2 WT-MEK5 97.0.
